Results from the supplement of paper PMC9942566.
Where a name gives a salt, the structure may show the parent alone. ± gives the standard deviation of the averaged measurements.

system: Serratia marcescens K904 PosmB-luxCDABE reporter (pMQ747); assay: PosmB-lux reporter fold induction (RLU/OD600 relative to no-compound control), highest over Biolog concentrations; higher = stronger Rcs reporter activation; settings: Biolog plate: PM11; well positions: C1-4; wild type K904; 4 h
Method: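 Serratia marcescens K904 (wild type) or its isogenic ΔrcsB mutant, carrying the Rcs-dependent PosmB-luxCDABE reporter plasmid pMQ747, was grown in LB at OD600 0.1 in Biolog Phenotype MicroArray plates PM11-20 for 4 h at 30-32°C. Each compound is present at 3-4 proprietary concentrations (not stated); per the Fig. S1 legend the value given is the highest fold over those wells. Three independent trials.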

| SMILES | PosmB-lux reporter fold induction |
| --- | --- |
| Cc1c(N)nc([C@H](CC(N)=O)NC[C@H](N)C(N)=O)nc1C(=O)N[C@H](C(=O)N[C@H](C)[C@@H](O)[C@H](C)C(=O)N[C@H](C(=O)NCCc1nc(-c2nc(C(=O)NCCC[S+](C)C)cs2)cs1)[C@@H](C)O)[C@@H](OC1OC(CO)C(O)C(O)C1OC1OC(CO)C(O)C(OC(N)=O)C1O)c1cnc[nH]1 (stereo not given in full) [Bleomycin] | 1.6 ± 0.14 |

same assay, conditions: Biolog plate: PM11; well positions: G9-12; wild type K904; 4 h

| SMILES | PosmB-lux reporter fold induction |
| --- | --- |
| O=[Te]([O-])[O-].[K+].[K+] [Potassium tellurite] | 1.58 ± 0.69 |

same assay, conditions: Biolog plate: PM13; well positions: A9-12; wild type K904; 4 h

| SMILES | PosmB-lux reporter fold induction |
| --- | --- |
| [Cl][Ni][Cl] [Nickel chloride] | 1.33 ± 0.21 |

same assay, conditions: Biolog plate: PM13; well positions: B9-12; wild type K904; 4 h

| SMILES | PosmB-lux reporter fold induction |
| --- | --- |
| CCn1cc(C(=O)O)c(=O)c2cc3c(cc21)OCO3 [Oxolinic acid] | 2.12 ± 0.57 |

same assay, conditions: Biolog plate: PM13; well positions: C9-12; wild type K904; 4 h

| SMILES | PosmB-lux reporter fold induction |
| --- | --- |
| [K+].[K+].[O]=[Cr](=[O])([O-])[O-] [Potassium chromate] | 2.55 ± 0.8 |

same assay, conditions: Biolog plate: PM13; well positions: E5-8; wild type K904; 4 h

| SMILES | PosmB-lux reporter fold induction |
| --- | --- |
| CN[C@@H]1[C@@H](O)[C@@H](O[C@@H]2[C@@H](O)[C@H](O[C@H]3O[C@H]([C@@H](C)O)[C@@H](O)[C@H](O)[C@H]3N)[C@@H](N)C[C@H]2N)OC[C@]1(C)O [Geneticin (G418)] | 1.38 ± 0.22 |

same assay, conditions: Biolog plate: PM14; well positions: B5-8; wild type K904; 4 h

| SMILES | PosmB-lux reporter fold induction |
| --- | --- |
| CCCCc1ccc(C(=O)O)nc1 [Fusaric acid] | 3.83 ± 1.8 |

same assay, conditions: Biolog plate: PM14; well positions: B9-12; wild type K904; 4 h

| SMILES | PosmB-lux reporter fold induction |
| --- | --- |
| O=[As]([O-])([O-])[O-].[Na+].[Na+].[Na+] [Sodium arsenate] | 2.1 ± 0.74 |

same assay, conditions: Biolog plate: PM14; well positions: C9-12; wild type K904; 4 h

| SMILES | PosmB-lux reporter fold induction |
| --- | --- |
| N#CO [Sodium cyanate] | 2.06 ± 0.13 |

same assay, conditions: Biolog plate: PM14; well positions: D1-4; wild type K904; 4 h

| SMILES | PosmB-lux reporter fold induction |
| --- | --- |
| [Cl][Cd][Cl] [Cadmium chloride] | 1.35 ± 0.73 |

same assay, conditions: Biolog plate: PM14; well positions: D5-8; wild type K904; 4 h

| SMILES | PosmB-lux reporter fold induction |
| --- | --- |
| O=C(O)CI [Iodoacetate] | 1.93 ± 0.39 |

same assay, conditions: Biolog plate: PM14; well positions: D9-12; wild type K904; 4 h

| SMILES | PosmB-lux reporter fold induction |
| --- | --- |
| [Na+].[Na+].[O]=[Cr](=[O])([O-])[O][Cr](=[O])(=[O])[O-] [Sodium dichromate] | 1.55 ± 0.067 |

same assay, conditions: Biolog plate: PM14; well positions: G9-12; wild type K904; 4 h

| SMILES | PosmB-lux reporter fold induction |
| --- | --- |
| O=[N+]([O-])[O-].[Na+] [Sodium nitrate] | 3.75 ± 1.3 |

same assay, conditions: Biolog plate: PM15; well positions: E9-12; wild type K904; 4 h

| SMILES | PosmB-lux reporter fold induction |
| --- | --- |
| C[n+]1ccc(-c2cc[n+](C)cc2)cc1 [Methyl viologen] | 1.4 ± 0.25 |

same assay, conditions: Biolog plate: PM15; well positions: G5-8; wild type K904; 4 h

| SMILES | PosmB-lux reporter fold induction |
| --- | --- |
| [N-]=[N+]=[N-] [Sodium azide] | 34 ± 10 |

same assay, conditions: Biolog plate: PM15; well positions: H1-4; wild type K904; 4 h

| SMILES | PosmB-lux reporter fold induction |
| --- | --- |
| O=[N+]([O-])c1ncc[nH]1 [2-Nitroimidazole] | 1.17 ± 0.56 |

same assay, conditions: Biolog plate: PM16; well positions: C1-4; wild type K904; 4 h

| SMILES | PosmB-lux reporter fold induction |
| --- | --- |
| CN(C)S(=O)(=O)N(SC(F)(Cl)Cl)c1ccccc1 [dichlofluanid] | 1.03 ± 0.34 |

same assay, conditions: Biolog plate: PM16; well positions: C9-12; wild type K904; 4 h

| SMILES | PosmB-lux reporter fold induction |
| --- | --- |
| CCCCCCCCCCCCCCCC[n+]1ccccc1 [cetylpyridinium] | 1.47 ± 0.48 |

same assay, conditions: Biolog plate: PM16; well positions: D1-4; wild type K904; 4 h

| SMILES | PosmB-lux reporter fold induction |
| --- | --- |
| O=[N+]([O-])c1ccc(Cl)c([N+](=O)[O-])c1 [1-chloro-2,4-dinitrobenzene] | 1.37 ± 0.54 |

same assay, conditions: Biolog plate: PM16; well positions: F1-4; wild type K904; 4 h

| SMILES | PosmB-lux reporter fold induction |
| --- | --- |
| O=[Te]([O-])[O-].[K+].[K+] [potassium tellurite] | 1.75 ± 1.1 |

same assay, conditions: Biolog plate: PM16; well positions: F5-8; wild type K904; 4 h

| SMILES | PosmB-lux reporter fold induction |
| --- | --- |
| O=[Se]([O-])[O-].[Na+].[Na+] [sodium selenite] | 1.03 ± 0.38 |

same assay, conditions: Biolog plate: PM17; well positions: A5-8; wild type K904; 4 h

| SMILES | PosmB-lux reporter fold induction |
| --- | --- |
| NC(CCl)C(=O)O [b-chloro-L-alanine hydrochloride] | 1.57 ± 0.59 |

same assay, conditions: Biolog plate: PM17; well positions: B5-8; wild type K904; 4 h

| SMILES | PosmB-lux reporter fold induction |
| --- | --- |
| CNC1CC(N)C(O)C(OC2OC(CO)C(O)C3OC4(OC(C(N)CO)C(O)C(O)C4O)OC23)C1O (stereo not given) [hygromycin B] | 1.46 ± 0.35 |

same assay, conditions: Biolog plate: PM17; well positions: C1-4; wild type K904; 4 h

| SMILES | PosmB-lux reporter fold induction |
| --- | --- |
| Nc1ccncc1 [4-aminopyridine] | 10.2 ± 7.7 |

same assay, conditions: Biolog plate: PM17; well positions: D1-4; wild type K904; 4 h

| SMILES | PosmB-lux reporter fold induction |
| --- | --- |
| CC1=C(C(=O)Nc2ccccc2)S(=O)(=O)CCO1 [oxycarboxin] | 2.25 ± 0.26 |

same assay, conditions: Biolog plate: PM17; well positions: D5-8; wild type K904; 4 h

| SMILES | PosmB-lux reporter fold induction |
| --- | --- |
| Nc1ncn[nH]1 [3-amino-1,2,4-triazole] | 1.11 ± 0.18 |

same assay, conditions: Biolog plate: PM17; well positions: G1-4; wild type K904; 4 h

| SMILES | PosmB-lux reporter fold induction |
| --- | --- |
| O=C(O)CCCc1ccc(N(CCCl)CCCl)cc1 [chlorambucil] | 1.34 ± 0.1 |

same assay, conditions: Biolog plate: PM18; well positions: C9-12; wild type K904; 4 h

| SMILES | PosmB-lux reporter fold induction |
| --- | --- |
| Oc1c(Cl)c(Cl)c(Cl)c(Cl)c1Cl [pentachloro-phenol] | 1.04 ± 0.25 |

same assay, conditions: Biolog plate: PM18; well positions: E5-8; wild type K904; 4 h

| SMILES | PosmB-lux reporter fold induction |
| --- | --- |
| [O-][I+3]([O-])([O-])O [sodium m-periodate] | 2.47 ± 0.4 |

same assay, conditions: Biolog plate: PM18; well positions: E9-12; wild type K904; 4 h

| SMILES | PosmB-lux reporter fold induction |
| --- | --- |
| [Cl][Sb]([Cl])[Cl] [antimony (III) chloride] | 0.722 ± 0.067 |

same assay, conditions: Biolog plate: PM18; well positions: G1-4; wild type K904; 4 h

| SMILES | PosmB-lux reporter fold induction |
| --- | --- |
| Oc1cc(Cl)ccc1Oc1ccc(Cl)cc1Cl [triclosan] | 1.45 ± 0.61 |

same assay, conditions: Biolog plate: PM18; well positions: G5-8; wild type K904; 4 h

| SMILES | PosmB-lux reporter fold induction |
| --- | --- |
| Nc1n[nH]c(N)n1 [3,5-diamino-1,2,4-triazole (Guanazole)] | 1.96 ± 0.29 |

same assay, conditions: Biolog plate: PM18; well positions: H5-8; wild type K904; 4 h

| SMILES | PosmB-lux reporter fold induction |
| --- | --- |
| Oc1ccccc1-c1ccccc1 [2-phenylphenol] | 2.88 ± 0.52 |

same assay, conditions: Biolog plate: PM18; well positions: H9-12; wild type K904; 4 h

| SMILES | PosmB-lux reporter fold induction |
| --- | --- |
| CC1=CC(=O)c2c(O)cccc2C1=O [plumbagin] | 0.936 ± 0.027 |

same assay, conditions: Biolog plate: PM20; well positions: C5-8; wild type K904; 4 h

| SMILES | PosmB-lux reporter fold induction |
| --- | --- |
| CN1[C@@H]2CC[C@H]1C[C@@H](OC(=O)C(CO)c1ccccc1)C2 (stereo not given in full) [atropine] | 2.56 ± 0.59 |

same assay, conditions: Biolog plate: PM20; well positions: E5-8; wild type K904; 4 h

| SMILES | PosmB-lux reporter fold induction |
| --- | --- |
| CCCCCCCCCCCCNC(=N)N [dodine] | 1.94 ± 0.27 |

same assay, conditions: Biolog plate: PM20; well positions: F1-4; wild type K904; 4 h

| SMILES | PosmB-lux reporter fold induction |
| --- | --- |
| O=c1cc(O)c2ccccc2o1 [4-hydroxyl-coumarin] | 2.25 ± 0.64 |

same assay, conditions: Biolog plate: PM20; well positions: G9-12; wild type K904; 4 h

| SMILES | PosmB-lux reporter fold induction |
| --- | --- |
| Oc1cccc2cccnc12 [8-hydroxy-quinoline] | 2.7 ± 0.72 |

same assay, conditions: Biolog plate: PM20; well positions: H1-4; wild type K904; 4 h

| SMILES | PosmB-lux reporter fold induction |
| --- | --- |
| O=C1C=C2C(=CCOC2O)O1 (stereo not given) [patulin] | 1.71 ± 0.23 |

same assay, conditions: Biolog plate: PM20; well positions: H5-8; wild type K904; 4 h

| SMILES | PosmB-lux reporter fold induction |
| --- | --- |
| Cc1ccc(N(SC(F)(Cl)Cl)S(=O)(=O)N(C)C)cc1 [tolylfluanid] | 1.32 ± 0.14 |
